This is part of a sample that, as a whole, favours compounds with a hit. Of some 83,000 tested, about 20% had one in any assay.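 Step 1: grow cells in 96-well plates. Step 2: add test compound at a single concentration. Step 3: incubate 48 h. Step 4: record percent growth.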 The source made the active and inactive calls.

This assay has as its system LOX IMVI melanoma. Description: NCI-60 one-dose screen, 48 h (100 = growth as untreated, 0 = no growth, -100 = all killed). To be noted: 10 µM unless noted. Here is the method: Growth inhibition of the LOX IMVI human tumor cell line is measured as a screen for anti-cancer activity. Cells are grown in 96 well plates and exposed to the test compound for 48 hours. Compounds are tested at a single concentration, which is 10^-5 M for most compounds. The reported endpoint is percent growth (GI% or GIPRCNT), where numbers from 0 - 100% represent growth inhibition, and numbers from -100% - 0 represent cell death. For example, a value of 40 represents 60% growth inhibition. A value of 0 means no net growth occurred over the course of the experiment. A value of -40 indicates 40% of cells at the beginning of the experiment died by the end of the experiment. A value of -100 means all cells are dead at the end of the experiment.
NCI-60 Human Tumor Cell Lines Screen was performed using the standard one-dose NCI protocol, which is described in more detail at https://dtp.cancer.gov/discovery_development/nci-60/default.htm.
Compounds with GIPRCNT values below 10 were considered active. Activity score was based on GIPRCNT using the following formula: […]
Score is 0 for GIPRCNT values of 100 or above, 50 for GIPRCNT values of 0, and 100 for GIPRCNT values of -100.
Regarding `O=C(N/N=C/c1c[nH]c2ccccc12)c1cc(-c2ccccc2)on1`, the growth is 56.3% (inactive). On to `O=C1c2ccccc2OC=C(c2ccccc2)N1CCCCNc1ccc(S(=O)(=O)Nc2ncccn2)cc1`, for which the growth is 92.7% (inactive). As for `CCCc1cc(=O)n2c(C(=O)Nc3cccc(C(=O)OCC)c3)c(C(=O)Nc3ccc(F)cc3)sc2n1`, the figure is 46.8% [30 µM] (inactive); as for `COc1ccc(C(=O)COc2ccc(/C=C3\COc4ccc(OC)cc4C3=O)cc2)cc1`, 80.7% (inactive); as for `O=C(/C=C/c1cccc(Cl)c1)c1ccc(O)c(CN2CCN(c3cc4c(cc3F)c(=O)c(C(=O)O)cn4C3CC3)CC2)c1`, 11.7% (inactive). Regarding `N#Cc1nnn(-c2ccc(S(N)(=O)=O)cc2)c1NCC(=O)c1ccccc1`, the growth is 94.1% (inactive).

On to `NCCNc1nc(Nc2ccc(-c3nc4ccccc4[nH]3)cc2)c2cn[nH]c2n1`, for which the growth was -17.8% (active). In the case of `COc1cccc(NC(=O)c2sc3nc(C)c(C(C)=O)cc3c2N)c1`, the growth is 47.2% (inactive).

For `CC(C)(C)c1cc(C(C)(C)C)cc(S(=O)(=O)Nc2cc3ccccc3cc2C(=O)NCCN)c1`, the growth was -77.8% (active).

Consider `O=C1c2cc3c(cc2-c2c1c1ccc(F)cc1c(=O)n2C[C@H](O)[C@H](O)[C@H](O)CO)OCO3`, for which the growth is -33.5% (active). In the case of `COc1cc2c(cc1O)CC[C@@H]1[C@@H]2CC[C@]2(C)[C@@H](NCCN(C)C)CC[C@@H]12`, the growth is -84.2% (active). As to `NC(=NCCCOc1ccc(Cl)cc1)Nc1ccc(C(F)(F)F)cc1`, the growth was 9.81% (active).

Regarding `CSc1nc(NCc2ccccc2)c(C#N)c(-c2cccc([N+](=O)[O-])c2)n1`, the growth is 92.1% (inactive).

As to `CC(=O)Oc1ccc(Cl)cc1CN(C(C)=O)C1CCCCC1`, the growth was 114% (inactive). On to `COc1ccccc1NS(=O)(=O)c1ccc2oc(SC(C)C)nc2c1`, for which the growth is 146% (inactive).

Consider `COc1ccc2c(c1)c(-c1nonc1-c1cn(C)c3ccccc13)cn2C`, for which the growth is 47.2% (inactive). In the case of `CC(=O)c1nc2ccccc2n1CC(=O)c1cccc(Cl)c1`, the growth was 36.9% (inactive). For the compound `O=S(=O)(Nc1ccc(Br)c(Cl)c1)c1ccc(-c2cnc(C3CC3)o2)cc1`, the growth is 43.7% (inactive).

With `O=C(/C=C/c1cccc([N+](=O)[O-])c1)c1ccc(O)c(CN2CCN(c3cc4c(cc3F)c(=O)c(C(=O)O)cn4C3CC3)CC2)c1`, the growth was -93.5% (active).

For `COc1ccc(C2Nc3c(c(C(C)(C)C)nn3-c3ccccc3)C(=O)CS2)cc1` (stereo not given), the growth is 94.5% (inactive). For `CC(=O)O[C@H]1[C@@H]2OC(=O)C(CSc3ccccc3)[C@@H]2C[C@H]2O[C@]2(C)CC/C=C(\C)CCC[C@@H]1C` (stereo not given in full) the value was 28.4% (inactive). In the case of `CC[C@H]1OC(=O)[C@H](C)[C@@H](O[C@H]2C[C@@](C)(OC)[C@@H](O)[C@H](C)O2)[C@H](C)[C@@H](O[C@@H]2O[C@H](C)C[C@H](N(C)C)[C@H]2O)[C@](C)(O)C[C@H](C)CN(C)[C@H](C)[C@@H](O)[C@]1(C)O`, the growth was 87% (inactive).

Regarding `CN1CCN(c2nc(NCCCCNc3ccnc4cc(Cl)ccc34)c3ccccc3n2)CC1`, the growth was 2.66% (active).

With `COC[C@H](C)n1c(C2CCOCC2)nc2cnc3cc(-c4c(C)noc4C)c(OC)cc3c21`, the growth was 27% (inactive). For the compound `CC(=O)OC[C@H]1O[C@H](OC(C)=O)[C@H](NC(=O)/C=C/CCl)[C@@H](OC(C)=O)[C@@H]1OC(C)=O`, the growth is 68.8% (inactive). Consider `CCOC(=O)C(C)(C#N)C1C=CCCC1` (stereo not given), for which the growth is 96.1% (inactive). In the case of `COc1cccc2c1C(=O)c1c(O)c3c(c(O)c1C2=O)C[C@](O)(C(=O)CO)C[C@H]3O[C@@H]1C[C@@H](NC(=O)CCCCCN(C)C2(c3ccc(F)cc3)CC3CCC2C3)[C@H](O)[C@@H](C)O1` (stereo not given in full), the growth was -90.5% (active). For `O=S(=O)(Nc1ccc(OC(F)F)cc1)c1ccc(-c2cnc(C3CC3)o2)cc1` the value was 72% (inactive); for `O=C(O)COc1ccc(Cl)cc1C1CCCCC1`, 106% (inactive); for `O=CNc1ccc2c(c1)Cc1cccc(NC=O)c1-2`, 90.5% (inactive). For `CCOc1cc2ncc(C#N)c(Nc3ccc(F)c(Cl)c3)c2cc1NC(=O)CC1CCSS1` (stereo not given), the growth was -81.2% (active). Regarding `COc1cccc(Nc2nc(SC)nc(-c3cccc([N+](=O)[O-])c3)c2C#N)c1`, the growth was 64.9% (inactive). Turning to `O=C1CC(=NCC(=O)n2c(-c3ccccc3)nc3ccccc32)NN1`, the growth is 89.9% (inactive). As for `COc1cc2c(cc1-c1c(C)noc1C)ncc1nc(C3CCOCC3)n([C@@H](C)COC(F)F)c12`, the figure is 24.2% (inactive). With `O=c1c(F)cn(Cc2ccccc2CCl)c(=O)n1Cc1ccccc1CCl`, the growth was -81.7% (active). Turning to `COC(=O)c1ccc(NC(=O)c2ccc(-c3cccc([N+](=O)[O-])c3)o2)cc1`, the growth is 96.1% (inactive). For `COc1cc(/C=C/c2cc(O)c3cc(C(C)=O)c(=O)oc3c2)cc2c1O[C@]1(C)CC[C@@H](O)C(C)(C)[C@H]1C2` the value was 18.8% (inactive); for `CN(C)S(=O)(=O)c1ccc(S(=O)(=O)Nc2cccc(Cl)c2N2CCCCC2)cc1`, 67.4% (inactive).

As for `C=C1c2nc3ccccc3n2C=C(c2ccc(Cl)cc2)N1Cc1ccc(OC)cc1`, the growth is 87.5% (inactive). For the compound `CN1CCN(CCCOc2cccc3nc(Nc4ccc(Cl)c(F)c4)ccc23)CC1`, the growth is -96.1% (active).

The record behind these values is PubChem BioAssay (NCI).
